About 83,000 compounds went through this panel and 20% of them were active in at least one assay; those are over-represented in the sample as a whole.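 Single-concentration screen, 48 h exposure, 96-well plates. Endpoint: percent growth. Below 10 = active.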 Calls of active or inactive are those of the source.
Tests used:
Assay in all cases: NCI-60 one-dose screen, 48 h (100 = growth as untreated, 0 = no growth, -100 = all killed)
Details in all cases: 10 µM unless noted
NCI-H23 lung = test system: NCI-H23 lung
NCI-H226 lung = test system: NCI-H226 lung
NCI-H322M lung = test system: NCI-H322M lung
HOP-62 NSCLC = test system: HOP-62 NSCLC
NCI-H460 lung = test system: NCI-H460 lung
HOP-92 NSCLC = test system: HOP-92 NSCLC
NCI-H522 lung = test system: NCI-H522 lung
A549/ATCC NSCLC = test system: A549/ATCC NSCLC
786-0 renal = test system: 786-0 renal
COLO 205 colon = test system: COLO 205 colon
DU-145 prostate = test system: DU-145 prostate
K-562 leukemia = test system: K-562 leukemia
MALME-3M melanoma = test system: MALME-3M melanoma
MDA-MB-231 breast = test system: MDA-MB-231 breast
RXF 393 renal = test system: RXF 393 renal
SF-268 CNS = test system: SF-268 CNS
SF-295 CNS = test system: SF-295 CNS
SF-539 CNS = test system: SF-539 CNS
UACC-257 melanoma = test system: UACC-257 melanoma
M14 melanoma = test system: M14 melanoma

Measured: growth

COc1ccc(-n2nc(C)c3c(Nc4ccc(NC(=O)Nc5c(Cl)cccc5Cl)cc4)ncnc32)cc1
inactive: NCI-H23 lung 52.1% | NCI-H226 lung 37.2% | NCI-H322M lung 57.7% | HOP-62 NSCLC 50.3% | NCI-H460 lung 50.4% | HOP-92 NSCLC 43.9% | NCI-H522 lung 58% | A549/ATCC NSCLC 44.6% | 786-0 renal 55.2% | COLO 205 colon 70.1% | DU-145 prostate 51.4% | K-562 leukemia 79.1% | MALME-3M melanoma 31.3% | MDA-MB-231 breast 30.6% | RXF 393 renal 26.2% | SF-268 CNS 59.4% | SF-295 CNS 85.2% | SF-539 CNS 30% | UACC-257 melanoma 53% | M14 melanoma 82.2%

CSc1nc(Nc2cccc(NC(=O)CCl)c2)c(C#N)c(-c2cccc([N+](=O)[O-])c2)n1
inactive: NCI-H23 lung 40.3% | NCI-H226 lung 42.2% | NCI-H322M lung 97.4% | HOP-62 NSCLC 86.5% | NCI-H460 lung 86.8% | HOP-92 NSCLC 40.7% | A549/ATCC NSCLC 95.9% | 786-0 renal 73.2% | COLO 205 colon 35.9% | DU-145 prostate 13.4% | MALME-3M melanoma 37.3% | MDA-MB-231 breast 68.4% | RXF 393 renal 43.7% | SF-268 CNS 34% | SF-295 CNS 95.4% | SF-539 CNS 73.3% | UACC-257 melanoma 84.6% | M14 melanoma 48.7%
active: NCI-H522 lung -55.9% | K-562 leukemia 5.6%

O=C1NC(=S)NC(=O)C1CC(=O)n1c(-c2ccccc2)nc2ccccc21
inactive: NCI-H23 lung 97.2% | NCI-H226 lung 86.1% | NCI-H322M lung 94% | HOP-62 NSCLC 79.9% | NCI-H460 lung 101% | HOP-92 NSCLC 108% | NCI-H522 lung 96.9% | A549/ATCC NSCLC 97.7% | 786-0 renal 104% | COLO 205 colon 111% | DU-145 prostate 113% | K-562 leukemia 98.6% | MALME-3M melanoma 93% | MDA-MB-231 breast 88% | RXF 393 renal 110% | SF-268 CNS 93.8% | SF-295 CNS 96.3% | SF-539 CNS 94.1% | UACC-257 melanoma 111% | M14 melanoma 99%

O=C1/C(=C/C(Cl)=C/c2ccccc2)SC(=S)N1CCc1ccc(O)cc1
active: NCI-H23 lung -18.1% | HOP-62 NSCLC -6.2% | NCI-H460 lung 0.138% | HOP-92 NSCLC -1.85% | NCI-H522 lung -7.91% | A549/ATCC NSCLC -5.56% | 786-0 renal -47% | COLO 205 colon -9.3% | K-562 leukemia 5.68% | MALME-3M melanoma -2.34% | RXF 393 renal -46.1% | SF-295 CNS 4.96% | SF-539 CNS 3.33% | M14 melanoma -12.7%
inactive: NCI-H226 lung 55.7% | NCI-H322M lung 44% | DU-145 prostate 15.8% | MDA-MB-231 breast 27.3% | SF-268 CNS 19.8% | UACC-257 melanoma 17.4%

CCOC(=O)c1c(C)oc2ncnc(N3CCN(C(=S)Nc4ccccc4)CC3)c12
inactive: NCI-H23 lung 90.8% | NCI-H226 lung 87.2% | NCI-H322M lung 92.3% | HOP-62 NSCLC 87.2% | NCI-H460 lung 103% | HOP-92 NSCLC 83.3% | NCI-H522 lung 80.9% | A549/ATCC NSCLC 92% | 786-0 renal 97.8% | COLO 205 colon 104% | DU-145 prostate 101% | K-562 leukemia 85% | MALME-3M melanoma 99.9% | MDA-MB-231 breast 89.1% | RXF 393 renal 90.8% | SF-268 CNS 94.1% | SF-295 CNS 96% | SF-539 CNS 91.8% | UACC-257 melanoma 98% | M14 melanoma 104%

C=CC(=O)Nc1cccc(-c2nc(SC)nc(Nc3cccc(OC)c3)c2C#N)c1
inactive: NCI-H23 lung 81% | NCI-H226 lung 70.9% | NCI-H322M lung 94.5% | HOP-62 NSCLC 85.5% | NCI-H460 lung 86% | HOP-92 NSCLC 29.5% | NCI-H522 lung 58.7% | A549/ATCC NSCLC 57.3% | 786-0 renal 62.7% | COLO 205 colon 93.3% | DU-145 prostate 54.6% | K-562 leukemia 54.6% | MALME-3M melanoma 77.6% | MDA-MB-231 breast 71.4% | RXF 393 renal 36.9% | SF-268 CNS 57.1% | SF-295 CNS 77.8% | SF-539 CNS 71.3% | UACC-257 melanoma 82.3% | M14 melanoma 60.6%

c1ccc(CCNc2ncnc3[nH]ncc23)cc1
inactive: NCI-H23 lung 94.4% | NCI-H226 lung 89.4% | NCI-H322M lung 112% | HOP-62 NSCLC 89.7% | NCI-H460 lung 117% | HOP-92 NSCLC 55.4% | NCI-H522 lung 85.5% | A549/ATCC NSCLC 92.4% | 786-0 renal 96.4% | COLO 205 colon 114% | DU-145 prostate 109% | K-562 leukemia 94.6% | MALME-3M melanoma 114% | MDA-MB-231 breast 93.2% | RXF 393 renal 93.2% | SF-268 CNS 109% | SF-295 CNS 102% | SF-539 CNS 116% | UACC-257 melanoma 96.5% | M14 melanoma 104%

CC(C)n1c(/C=C/[C@@H](O)C[C@@H](O)CC(=O)O)c(-c2ccc(F)cc2)c2ccccc21
inactive: NCI-H23 lung 38.4% | NCI-H226 lung 64.1% | NCI-H322M lung 43.7% | HOP-62 NSCLC 73.4% | NCI-H460 lung 32.5% | A549/ATCC NSCLC 61.3% | 786-0 renal 64% | COLO 205 colon 75.4% | DU-145 prostate 97.9% | K-562 leukemia 66.4% | MALME-3M melanoma 79.6% | MDA-MB-231 breast 15.7% | RXF 393 renal 50.9% | SF-268 CNS 43.6% | SF-295 CNS 16.8% | SF-539 CNS 83.5% | UACC-257 melanoma 79.4% | M14 melanoma 55.5%
active: HOP-92 NSCLC -29.1% | NCI-H522 lung 0.551%
